# Inconclusive results are not listed. A call without a number means that no potency is given here. The source made the active and inactive calls. Calls follow the shape of the dose curve; as a rule, active = well fitted curve in the direction sought with a large enough effect; inconclusive = small, poorly fitted or top-dose-only effect, or another doubt; inactive = no such curve, though single readings can be large; an effect the other way counts as inactive or inconclusive.
# Key:
# [1] = tested on: Zika virus NS2B-NS3 protease; test: Primary screen GU AMC qHTS for Zika virus inhibitors (AID 1347154); details: Zika NS2B-NS3 unlinked protease, AMC fluorogenic substrate; series mostly up to 54.1 µM; also: nearly all actives have a fitted effect of over 70% in size
# Procedure, shortened: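 Unlinked Zika NS2B hydrophilic domain–NS3 protease complex at 25 nM in 10 mM Tris-HCl pH 8.0, 0.01% Tween 20, with an AMC peptide substrate. Fluorescence change (340/450 nm) over 15 min at room temperature, normalized to controls, fitted to 4-parameter Hill.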
# [2] = tested on: Zika virus NS2B-NS3 protease (unlinked); test: Optimization of GU AMC qHTS for Zika virus inhibitors: Unlinked NS2B-NS3 protease assay (AID 1347151); details: recombinant ZIKV NS2B-NS3 protease, fluorogenic AMC substrate; series mostly up to 52.5 µM; also: nearly all actives have a fitted effect of over 80% in size
# Procedure, shortened: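 Fluorescence read-out (340 nm ex / 450 nm em) of AMC peptide cleavage, taken immediately and after 15 min at room temperature (~20% conversion). Enzyme was the unlinked NS2B–NS3 complex at 25 nM in Tris pH 8.0 buffer.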
# [3] = tested on: Zika virus NS2B-NS3 protease (unlinked complex); test: Primary screen GU Rhodamine qHTS for Zika virus inhibitors: Unlinked NS2B-NS3 protease assay (AID 1347159); details: Recombinant ZIKV NS2B-NS3 protease, Rhodamine110 substrate fluorescence; series mostly up to 107 µM; also: nearly all actives have a fitted effect of over 60% in size
# Procedure, shortened: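 A qHTS format was used, with compound concentrations ranging up to 114 microM. Each compound was preincubated with 25 nM NS2B-NS3 protease, and the substrate was then added at 1.5 microM. Curves were fitted with a 4-parameter Hill model.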
# [4] = tested on: Zika virus NS2B-NS3 protease (linked construct); test: Primary screen NINDS Rhodamine qHTS for Zika virus inhibitors (AID 1347160); details: purified NS2B-NS3 protease, Rhodamine110 substrate fluorescence; series mostly up to 57.1 µM; also: nearly all actives have a fitted effect of over 55% in size
# Procedure, shortened: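 Kinetic fluorescence (Ex 480 nm, Em 540 nm) over 15 min with 1.5 microM Rhodamine110 peptide and 25 nM linked protease.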
compound,measurement,setting,value
COC(=O)C1=C(C)NC(C)=C(C(=O)OCC(C)=O)C1c1ccccc1[N+](=O)[O-] (stereo unspecified),Potency,[1],inactive
CNC(=O)[C@H]1O[C@@H](n2cnc3c(NCc4ccc(N)cc4)ncnc32)[C@H](O)[C@@H]1O,Potency,[2],inactive
same,Potency,[1],inactive
Cc1[nH]cnc1CN1CCc2c(c3ccccc3n2C)C1=O,Potency,[1],inactive
CCCCCCCCCCCCCCCCCC(=O)O,Potency,[1],inactive
CSc1ccccc1N1CCN(CCCCCC(=O)NC2CCCc3ccccc32)CC1 (stereo unspecified),Potency,[2],inactive
same,Potency,[1],inactive
O=[N+]([O-])c1ccc(CNc2nc(NCc3cccc(C(F)(F)F)c3)nc3nc[nH]c23)cc1,Potency,[2],inactive
same,Potency,[3],inactive
same,Potency,[4],inactive
CSc1nc(N)c2ncn([C@@H]3O[C@H](COP(=O)(O)OP(=O)(O)OP(=O)(O)O)[C@@H](O)[C@H]3O)c2n1,Potency,[2],inactive
same,Potency,[1],inactive
Nc1ncnc2c1ncn2[C@@H]1O[C@H](COP(=O)(O)OP(=O)(O)OP(=O)(O)OP(=O)(O)OC[C@@H]2O[C@H](n3cnc4c(N)ncnc43)[C@@H](O)[C@H]2O)[C@@H](O)[C@H]1O,Potency,[2],inactive
same,Potency,[1],inactive
OC[C@H]1O[C@@H](n2cnc3c(NC4CCCC4)ncnc32)[C@H](O)[C@@H]1O,Potency,[2],inactive
same,Potency,[1],inactive
CCCC(=O)OC[C@@H](OC(=O)CCC)[C@@H](OC(=O)CCC)[C@H](Cn1c2nc(=O)[nH]c(=O)c-2nc2cc(C)c(C)cc21)OC(=O)CCC,Potency,[1],inactive
Nc1nc(Cl)nc2c1ncn2[C@@H]1O[C@H](CO)[C@@H](O)[C@H]1O,Potency,[2],inactive
same,Potency,[1],inactive
C[N+]1(C)CCC(OC(=O)C(c2ccccc2)c2ccccc2)CC1,Potency,[2],inactive
same,Potency,[1],inactive
